Sampled rows, rich in hits. Any-hit rate of the full collection: about 12%.
Pf growth 96h: P. falciparum growth inhibition at 96 hours. P. falciparum luciferase reporter growth, 96 h. Potency, µM (highest dose often 28.7 µM), without a hit: top-dose activity change, negative = inhibition, hits mostly inhibitors. actives 6.9% (n = 320,000); further: on the % scale 0 is the no-effect control and ±100 the full control effect
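Delayed-death screen, second-generation endpoint: infected erythrocytes, 2% hematocrit, 0.05% parasitemia final; 96 hours at 37 C, 5% CO2; luciferase detection reagent; luminescence decrease equals reduced growth.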
Sm TGR block: inhibitors of Schistosoma mansoni thioredoxin glutathione reductase | actives 3% (n = 360,000) | Potency, µM (highest dose often 114 µM), for the others: top-dose activity change, negative = inhibition, most hits filed as inhibitors | purified TGR, DTNB reduction, TNB absorbance 405 nm | AID 485364; further: on the % scale 0 is the no-effect control and ±100 the full control effect; nearly all actives have a fitted effect of over 60% in size
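TGR 20 nM + NADPH 100 uM (dispensed conc.), cpd preinc 15 min RT; start with NADPH (500 uM addition) then DTNB (15 mM addition). Kinetic TNB absorbance, 405 nm filter. Four-parameter Hill fit across titration.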
Pf growth 48h: P. falciparum growth inhibition at 48 hours (one generation). AID 504832. actives 5.9% (n = 310,000). Potency, µM (doses to about 28.7 µM), for the others: at the top dose activity change, negative = inhibition, actives largely listed as inhibitors. P. falciparum luciferase growth in erythrocytes, 48 h; further: on the % scale 0 is the no-effect control and ±100 the full control effect
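Growth was read as firefly luciferase luminescence after a 48 h, 37 C, 5% CO2 exposure of compounds to reporter-bearing P. falciparum cultures (0.1% parasitemia, 2% hematocrit final) in Albumax-supplemented RPMI 1640.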
SARS PLpro yeast: inhibitors of SARS-CoV papain-like protease in yeast; actives 0.19% (n = 330,000); S. cerevisiae expressing SARS-CoV PLpro, growth rescue; Potency, µM (top dose mostly 32.9 µM), inactives show at the top dose activity, positive = growth rescue, most hits filed as activators; calls by dose curve; further: 0% is about no effect; nearly all actives have a fitted effect of over 55% in size
Active calls of the source: *; ? = inconclusive; . = no result given; [ ] = another dose, or the depositor's remark. Unless noted, the call rests on the fitted dose curve; in most records, active means well fitted curve in the direction sought with a large enough effect; inconclusive means small, poorly fitted or top-dose-only effect, or another doubt; inactive means no such curve, though single readings can be large; an effect the other way counts as inactive or inconclusive. Potency means the concentration at half of the fitted maximal effect.

SMILES | Pf growth 96h | Sm TGR block | Pf growth 48h | SARS PLpro yeast
Cc1cc(=S)cc(C)n1CCCO | 2% | 1.8µM* | 4% | 12%
Oc1ccccc1NCC(O)Cn1ccc2ccccc21 (stereo unspecified) | 2% | ? | ? | -11%
O=C(COc1ccccc1F)Nc1ccc(S(=O)(=O)Nc2nccs2)cc1 | -9% | -20% | 3% | 11%
CN(C(=O)COc1ccc(Cl)cc1)c1nnc(C23CC4CC(CC(C4)C2)C3)s1 | 54% | -2% | 16% | 1%
CCN(CC)S(=O)(=O)c1ccc(-c2nnc(SCC(=O)N3CCOCC3)o2)cc1 | 8.3µM* | 4% | ? | -1%
COc1ccc(NC(=O)c2cc3ccccc3o2)cc1OC | ? | ? | 18% | 10%
Cc1ccc(OC(C)C(=O)N2CCN(CCc3ccncc3)CC2)cc1C (stereo unspecified) | . | -34% | . | .
CCN(CC)c1ncnc2c1ncn2Cc1c(Cl)cccc1Cl | 5% | -6% | ? | -4%
COC(=O)CSc1nsc(SCC(=O)OC)c1C#N | 8%[5.75 µM] | 7% | 15% | -9%
Nc1nc(Br)c2ccccc2c1-c1ccccc1 | ? | -3% | ? | 0%
CCN(CC)P1(=O)OC(c2cc(OC)c(OC)c(OC)c2)=Nc2c1c(C)nn2-c1ccccc1 (stereo unspecified) | . | 0% | 10µM* | -16%
O=C(/C=C/c1ccco1)NC(=S)Nc1cc(C(F)(F)F)ccc1N1CCOCC1 | ? | ? | 0% | 6%
CCCC[C@]12Cc3cc(C#N)ccc3C(O1)c1c(cc(C)n(-c3ccccc3)c1=O)O2 | ? | 0%[22.9 µM] | ? | -4%[6.58 µM]
O=C(Nc1ccc2nsnc2c1)N1CCCCCC1 | 109% | -2% | . | 12%
O=C(/C=C/c1ccco1)N1CCN(c2ccc(F)cc2)CC1 | ? | 10µM* | ? | 0%
CNC(=O)C1CC(=O)N(c2ccc(OCC(=O)Nc3ccc(OC)cc3)cc2)C1 (stereo unspecified) | ? | -1% | -2% | -2%
OCCN(CC#CC(O)(c1ccccc1)c1ccccc1)CCO | 31% | 40µM* | 8% | -1%
COc1ccc(OC)c(CN2CCN(C(=O)c3cccc(S(=O)(=O)Nc4ccc(C)cc4)c3)CC2)c1 | 9.3µM* | -6% | 10µM* | -1%
CC(=O)C1=NOC2C(=O)N(c3ccc(Cl)cc3)C(=O)C12 (stereo unspecified) | 0% | 3.5µM* | -1% | 1%
COc1ccc(-n2nc(C(=O)NCC(=O)NCCCN3CC(C)CC(C)C3)c3ccccc3c2=O)cc1Cl (stereo unspecified) | 29% | -15% | 6.6µM* | 1%
Cc1ccc(C(C)C)c(OCCNC(=S)Nc2cccc3ccccc23)c1 | ? | 7% | 9.3µM* | 4%
CCOc1ccc(CNC(=O)c2nnc(CS(=O)(=O)c3ccccc3)o2)cc1OC | ? | 8% | 4.7µM* | 0%
O=C(CCl)Nc1ccc(S(=O)(=O)Nc2nccs2)cc1 | 1.5µM* | 20µM* | 2.3µM* | 0%
CCC(C)C(=O)Nc1ccc(S(=O)(=O)Nc2nccs2)cc1 (stereo unspecified) | ? | 4% | -5% | 10%
Cc1cc(C)c(NC(=O)CSc2nnc(-c3ccncc3)n2Cc2ccco2)c(Cl)c1 | ? | 22µM* | ? | 11%
SMILES | Pf growth 96h | Sm TGR block | Pf growth 48h | SARS PLpro yeast
CC(C)CCN1CCN(Cc2cccn2-c2ccc(Cl)cn2)CC1CCO (stereo unspecified) | 0% | -11% | 9.3µM* | 1%
CCC(C)(C)n1nnnc1CN(Cc1ccc(Cl)cc1)Cc1ccco1 | ? | ? | 10µM* | -25%
CCN(CC)C(=O)c1ccc(NC(=O)c2ccc(-c3nn(C)c(=O)c4ccccc34)cc2)cc1 | 10µM* | -3% | 9% | 1%
CN(C)CC/C=C1/c2ccccc2Sc2ccc(Cl)cc21 | ? | -6% | 10µM* | 5%
Clc1ccc(SCCCCN2CCNCC2)cc1 | 12µM* | 6% | ? | -22%
COc1ccc(NC(=O)C2CCCN2S(=O)(=O)c2cccs2)c([N+](=O)[O-])c1 (stereo unspecified) | -1% | 2% | ? | -5%
COC(=O)c1ccc(CN2C(=O)c3ccccc3C2=O)o1 | 27% | -7% | 10% | -1%
COc1ccc(OC)c(CCNC(=O)c2cc3c(-c4ccccc4F)nn(C)c3s2)c1 | . | 4% | . | .
O=C(CSc1nnc(-c2ccncc2)n1Cc1ccco1)Nc1cccc(O)c1 | -5% | -10% | 4% | 0%
COc1ccc(C(=O)N2CCn3c2nc2ccccc23)cc1 | 2% | 7%[57.1 µM] | 69% | 0%
Cn1ncnc2c(=O)n(C)c(=O)nc1-2 | 1% | -32% | 0.93µM* | -26%
Cc1cc2c(c(=O)n1-c1ccccc1)C1O[C@](c3ccsc3)(Cc3ccccc31)O2 | 1.7µM* | -34%[22.9 µM] | ? | 0%[6.58 µM]
OC(CNCCNc1ncccc1C(F)(F)F)Cn1ccc2ccccc21 (stereo unspecified) | 1.9µM* | -18% | 1.5µM* | 1%
CCOC(=O)c1ccc(NC(=O)CC(=O)Nc2ccc3nc4n(c(=O)c3c2)CCCCC4)cc1 | . | -1% | . | .
CCN(C(=O)Cn1c(=O)oc2ccccc21)c1ccc(C)c(C)c1 | 25% | -2% | ? | 1%
OCC1(Cc2cccc(Cl)c2)CCCN(Cc2cn[nH]c2C2CCCCC2)C1 (stereo unspecified) | 8% | 16% | 12µM* | 0%
COc1ccc(S(=O)(=O)c2c(C)c(NS(=O)(=O)c3ccccc3)cc(C)c2O)cc1 | ? | -18% | 3% | -2%
N#CCC(CNc1ncc(C(F)(F)F)cc1Cl)OC(=O)c1cccc(C(F)(F)F)c1 (stereo unspecified) | 5.9µM* | 8% | ? | -15%
N#Cc1ccc(CSc2nnc(Cc3cccs3)n2Cc2ccco2)cc1 | -22% | 11µM* | -28% | 1%
O=C(Nc1ccccc1C(=O)N1CCOCC1)c1ccco1 | ? | 0% | 0% | -12%
COc1cc2[nH]c(=S)n(NC(=O)CC(C)C)c(=O)c2cc1OC | 10µM* | 7% | 1% | 1%
Cc1ccc2cc3c(NC(=O)c4ccco4)nn(C)c3nc2c1 | 8.3µM* | 50µM* | ? | -5%
CN1CCc2c(OCC(=O)N3CCCc4ccccc43)cccc2C1=O | ? | 1% | 0% | 1%
CCCCCCN(C(=O)CCCCCN1C(=O)NC(c2ccc(-c3ccccc3)cc2)C(C(=O)OCc2ccccc2)=C1C)C(C(=O)NCCCC)c1ccccc1 (stereo unspecified) | 1.9µM* | -4% | 2.6µM* | 1%
CCCCn1c(C)cc2c(c1=O)C1O[C@](c3ccsc3)(Cc3ccccc31)O2 | 5%[5.75 µM] | -31%[22.9 µM] | ? | 0%[6.58 µM]
CCOC(=O)c1c(C)oc2nc(C)nc(NCCc3ccc(C)cc3)c12 | . | -15% | . | .

Assay outcomes (PubChem BioAssay)
